Assay results reported in paper PMC11995724, “Antibiotic target discovery by integrated phenotypic and activity-based profiling of electrophilic fragments” (Cell chemical biology, 2025).
Screen size: about 3,200 compounds; about 75 (2%) showed an effect of 50% or more. For the sample, strong results were picked, then their nearest neighbours and some compounds at random.

System: T1, S. aureus MSSA476
T1 construct: MSSA476
Set-up: species or system S. aureus MSSA476 (TSB) or V. cholerae SAD30 (LB); 384-well bacterial growth screen at 25 uM, OD600 relative to DMSO control
Conditions: relative growth, OD600, TSB; 25 µM; inhibitor

| Compound | % of control remaining [%] |
| --- | --- |
| N#CC(=Cc1cc2ccccc2o1)C(=O)NCc1ccco1 [9-O08, 3-(1-benzofuran-2-yl)-2-cyano-N-[(furan-2-yl)methyl]prop-2-enamide] | 115.056 |
| N#CC(=Cc1ccc(F)c(F)c1)C(=O)NC1CCCCC1 [9-J22, 2-cyano-N-cyclohexyl-3-(3,4-difluorophenyl)prop-2-enamide] | 94.0824 |
| N#CC(=Cc1ccc(Cl)cc1)C(=O)Nc1ccncc1 [8-K20, 3-(4-chlorophenyl)-2-cyano-N-(pyridin-4-yl)prop-2-enamide] | 95.6017 |
| COc1ccccc1NC(=O)c1ccc(NC(=O)CCl)cc1 [4-O17, 4-(2-chloroacetamido)-N-(2-methoxyphenyl)benzamide] | 92.2344 |
| CCOc1ccc(C=C(C#N)C(=O)Nc2cccc3ncccc23)cc1 [8-A07, 2-cyano-3-(4-ethoxyphenyl)-N-(quinolin-5-yl)prop-2-enamide] | 131.452 |
| C=CC(=O)Nc1cc(NC(=O)C2CCC2)ccc1F [2-E10, N-[4-fluoro-3-(prop-2-enamido)phenyl]cyclobutanecarboxamide] | 111.749 |
| CS(=O)(=O)c1ccc(C(=O)CCl)cc1 [10-I13, 2-chloro-1-(4-methanesulfonylphenyl)ethan-1-one] | 83.125 |
| CC(Cl)C(=O)NC(C)c1ccns1 (centres unmarked) [6-P12, 2-chloro-N-[1-(1,2-thiazol-5-yl)ethyl]propanamide] | 84.3415 |
| C=CC(=O)N1CCC(C(=O)Nc2cccc(NC(=O)C(C)C)c2)CC1 [3-F05, N-[3-(2-methylpropanamido)phenyl]-1-(prop-2-enoyl)piperidine-4-carboxamide] | 95.0805 |
| O=C(CCl)NCC(=O)Nc1ccc(F)c(F)c1 [4-L16, 2-chloro-N-{[(3,4-difluorophenyl)carbamoyl]methyl}acetamide] | 109.004 |
| O=C(CCl)c1ccc2c(c1)CCN(C(=O)C(F)(F)F)C2 [10-E09, 1-[6-(2-chloroacetyl)-1,2,3,4-tetrahydroisoquinolin-2-yl]-2,2,2-trifluoroethan-1-one] | 20.625 |
| CC(=O)N(C)Cc1ccc(C(=O)CCl)cc1 [10-H04, N-{[4-(2-chloroacetyl)phenyl]methyl}-N-methylacetamide] | 111.875 |
| N#CC(C(=O)CCl)=C1NC(=O)c2ccccc2N1 [10-P14, 4-chloro-3-oxo-2-(4-oxo-1,2,3,4-tetrahydroquinazolin-2-ylidene)butanenitrile] | 93.75 |
| Cc1cc(-n2c(C)cc(C(=O)CCl)c2C)no1 [10-C18, 2-chloro-1-[2,5-dimethyl-1-(5-methyl-1,2-oxazol-3-yl)-1H-pyrrol-3-yl]ethan-1-one] | 123.125 |
| Cn1ccnc1C(=O)CCl [10-C15, 2-chloro-1-(1-methyl-1H-imidazol-2-yl)ethan-1-one] | 93.75 |
| N#CC(=Cc1cc(F)ccc1F)C(=O)NC1CCCCC1 [8-G08, 2-cyano-N-cyclohexyl-3-(2,5-difluorophenyl)prop-2-enamide] | 64.3983 |
| N#CC(C(=O)CCl)=C1Nc2cc(Cl)ccc2S1 [10-O08, 4-chloro-2-(5-chloro-2,3-dihydro-1,3-benzothiazol-2-ylidene)-3-oxobutanenitrile] | 100 |
| O=C(CCl)N(Cc1ccc(Cl)c([N+](=O)[O-])c1)c1ccccc1 [6-H06, 2-chloro-N-[(4-chloro-3-nitrophenyl)methyl]-N-phenylacetamide] | 8.195 |
| C=CC(=O)N1CCN(Cc2cc(=O)n3ccsc3n2)CC1 [3-F22, 7-{[4-(prop-2-enoyl)piperazin-1-yl]methyl}-5H-[1,3]thiazolo[3,2-a]pyrimidin-5-one] | 101.698 |
| CC(Cl)C(=O)N(Cc1ccccc1)Cc1ccccc1 (centres unmarked) [5-K19, N,N-dibenzyl-2-chloropropanamide] | 103.097 |
| COC(=O)c1c(C(=O)CCl)c(C)n(C(C)C)c1C [10-K21, methyl 4-(2-chloroacetyl)-2,5-dimethyl-1-(propan-2-yl)-1H-pyrrole-3-carboxylate] | 119.375 |
| Cc1cc(C(=O)CCl)c(C)n1CCc1cccs1 [10-F16, 2-chloro-1-{2,5-dimethyl-1-[2-(thiophen-2-yl)ethyl]-1H-pyrrol-3-yl}ethan-1-one] | 20.3125 |
| O=C(CCl)N1N=C(c2cccs2)CC1c1cccs1 (centres unmarked) [4-O18, 1-[3,5-bis(thiophen-2-yl)-4,5-dihydro-1H-pyrazol-1-yl]-2-chloroethan-1-one] | 105.193 |
| CSc1cccc(-n2c(C)cc(C(=O)CCl)c2C)c1 [10-J16, 2-chloro-1-{2,5-dimethyl-1-[3-(methylsulfanyl)phenyl]-1H-pyrrol-3-yl}ethan-1-one] | 12.8125 |
| COc1ccc(C(=O)CCl)c(OC)c1 [10-G18, 2-chloro-1-(2,4-dimethoxyphenyl)ethan-1-one] | 124.375 |
| Cc1nn(CC(C)C)c(Cl)c1C1CCCN1C(=O)C(C)Cl (centres unmarked) [7-P19, 2-chloro-1-{2-[5-chloro-3-methyl-1-(2-methylpropyl)-1H-pyrazol-4-yl]pyrrolidin-1-yl}propan-1-one] | 108.32 |
| C=CC(=O)N1CCCC1c1nc(N(C)C)no1 (centres unmarked) [2-C21, 1-{2-[3-(dimethylamino)-1,2,4-oxadiazol-5-yl]pyrrolidin-1-yl}prop-2-en-1-one] | 104.439 |

| Compound | % of control remaining [%] |
| --- | --- |
| CC(Cl)C(=O)N(C)C1CCN(c2ccccn2)CC1 (centres unmarked) [6-J20, 2-chloro-N-methyl-N-[1-(pyridin-2-yl)piperidin-4-yl]propanamide] | 95.6098 |
| N#CC(=Cc1sc2ccccc2c1Cl)C(=O)NC1CC1 [9-C18, 3-(3-chloro-1-benzothiophen-2-yl)-2-cyano-N-cyclopropylprop-2-enamide] | 110.262 |
| CS(=O)(=O)NCCc1ccc(C(=O)CCl)cc1 [10-D06, N-{2-[4-(2-chloroacetyl)phenyl]ethyl}methanesulfonamide] | 79.375 |
| CC(Cl)C(=O)N1CCCC(NS(=O)(=O)c2cccc(F)c2)C1 (centres unmarked) [7-C13, N-[1-(2-chloropropanoyl)piperidin-3-yl]-3-fluorobenzene-1-sulfonamide] | 102.355 |
| O=C(CCl)Nc1cccc(NC(=O)c2ccccc2)c1 [6-A03, N-[3-(2-chloroacetamido)phenyl]benzamide] | 76.1463 |
| CC1(C)C(=O)Nc2ccc(C(=O)CCl)cc21 [10-N21, 5-(2-chloroacetyl)-3,3-dimethyl-2,3-dihydro-1H-indol-2-one] | 40.3125 |
| CCn1cc(S(=O)(=O)N2CCSSCC2)cn1 [10-N19, 5-[(1-ethyl-1H-pyrazol-4-yl)sulfonyl]-1,2,5-dithiazepane] | 97.1875 |
| CCOc1ccc(C(=O)C(C)Cl)cc1 (centres unmarked) [10-G06, 2-chloro-1-(4-ethoxyphenyl)propan-1-one] | 80.3125 |
| CC(Cl)C(=O)Nc1ccc(NC(=O)c2cccs2)cc1 (centres unmarked) [6-G07, N-[4-(2-chloropropanamido)phenyl]thiophene-2-carboxamide] | 112.683 |
| CC(=O)Nc1ccc(C(=O)CCl)cc1 [10-O12, N-[4-(2-chloroacetyl)phenyl]acetamide] | 6.875 |
| CCC(=O)Nc1ccc(C(=O)CCl)cc1 [10-C03, N-[4-(2-chloroacetyl)phenyl]propanamide] | 1.5625 |
| C=CC(=O)N1CCC(n2nc(C)nc2O)CC1 [3-P21, 1-[4-(5-hydroxy-3-methyl-1H-1,2,4-triazol-1-yl)piperidin-1-yl]prop-2-en-1-one] | 126.077 |
| O=C(CCl)Cc1ccc(Cl)c(Cl)c1 [10-E15, 1-chloro-3-(3,4-dichlorophenyl)propan-2-one] | 111.25 |
| O=C(CCl)c1cscn1 [10-L08, 2-chloro-1-(1,3-thiazol-4-yl)ethan-1-one] | 27.8125 |
| CC1Cc2cc(C(=O)CCl)ccc2N1S(C)(=O)=O (centres unmarked) [10-A04, 2-chloro-1-(1-methanesulfonyl-2-methyl-2,3-dihydro-1H-indol-5-yl)ethan-1-one] | 1.875 |
| CCOc1ccc(N2C(=O)C=CC2=O)cc1 [10-A14, 1-(4-ethoxyphenyl)-2,5-dihydro-1H-pyrrole-2,5-dione] | 141.563 |
| O=C(CCl)Cc1cc(Cl)cc(Cl)c1 [10-I15, 1-chloro-3-(3,5-dichlorophenyl)propan-2-one] | 23.125 |
| Cl.O=C(CCl)NC1CCN(Cc2cscn2)CC1 [7-H04, 2-chloro-N-{1-[(1,3-thiazol-4-yl)methyl]piperidin-4-yl}acetamide hydrochloride] | 88.2261 |
| C=CC(=O)Nc1ccc(S(C)(=O)=O)cc1OCC [2-C08, N-(2-ethoxy-4-methanesulfonylphenyl)prop-2-enamide] | 116.275 |
| N#CC(C(=O)Nc1ccc(Cl)cc1)=C(S)Nc1ccccc1 [8-H22, N-(4-chlorophenyl)-2-cyano-3-(phenylamino)-3-sulfanylprop-2-enamide] | 74.3568 |
| CC(C)NC(=O)C(C#N)=Cc1cccc2ccccc12 [8-P06, 2-cyano-3-(naphthalen-1-yl)-N-(propan-2-yl)prop-2-enamide] | 127.801 |
| N#CC(C(=O)CCl)=C1NC(C23CC4CC(CC(C4)C2)C3)=CS1 [10-F14, 2-[4-(adamantan-1-yl)-2,3-dihydro-1,3-thiazol-2-ylidene]-4-chloro-3-oxobutanenitrile] | 42.1875 |
| C[C@H]1CN(C(=O)CCl)CCN1C(=O)c1cscn1 [5-L05, 2-chloro-1-[(3S)-3-methyl-4-(1,3-thiazole-4-carbonyl)piperazin-1-yl]ethan-1-one] | 92.5319 |
| O=C1C=CC(=O)N1c1ccc(F)c(Cl)c1 [10-D15, 1-(3-chloro-4-fluorophenyl)-2,5-dihydro-1H-pyrrole-2,5-dione] | 109.688 |
| Cc1c(C#N)c(NC(=O)CCl)n(Cc2ccco2)c1C [4-D09, 2-chloro-N-{3-cyano-1-[(furan-2-yl)methyl]-4,5-dimethyl-1H-pyrrol-2-yl}acetamide] | 96.0457 |
| Cc1cc(C(=O)CCl)c(C)n1-c1ccc(OC(F)F)c(Cl)c1 [10-K04, 2-chloro-1-{1-[3-chloro-4-(difluoromethoxy)phenyl]-2,5-dimethyl-1H-pyrrol-3-yl}ethan-1-one] | 0 |
